# Assay outcomes: PubChem, National Center for Advancing Translational Sciences (NCATS)
# This is one part of a sample in which hits are shown more often than they occur.
# Pf Dd2 growth – blocks in vitro growth of P. falciparum Dd2 | Potency, µM (titrated, usually from 28.9 µM), without a hit: at the highest dose activity, negative = inhibition, most hits filed as inhibitors | P. falciparum Dd2 growth, SYBR Green, 72 h | 120,000 compounds, 4.3% hits | AID 1347417; active = well fitted inhibition curve with a large enough effect;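 note: plate controls were DMSO vehicle for no effect and reference drug for full effect; nearly all actives have a fitted effect of over 65% in size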
#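 Infected erythrocytes (Dd2, 0.3% parasitemia, 2.5% hematocrit final) are added to compound in RPMI-1640/Albumax II medium, grown 72 h at 37C in low oxygen, then lysed with saponin/Triton-X containing SYBR Green and read by fluorescence.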
# The depositor's hits bear a star; i = inactive; [ ] = another dose, or the depositor's remark. Potency is the fitted concentration of half-maximal effect.
SMILES,Pf Dd2 growth
Cc1ccc2nc(-c3c[nH]c4ccccc34)c(Nc3ccccc3C)n2c1,-23.6%
COc1cccc(CCC(=O)NCc2nnc3cc(-c4nc(C5CC5)no4)ccn23)c1,i
Cc1cnc(CC2CCN(S(=O)(=O)c3ccc4c(c3)CCC4)C2)n1CC1CC1 (configuration not stated),-16.2%
O=C(Cc1ccccc1F)N1CCCN(c2cc(-c3ccc(Cl)cc3)[nH]n2)CC1,-3.8%
O=C(NCc1ccco1)C1CC(c2ccccc2)CN(C(=O)Nc2ccc(Cl)cc2)C1 (configuration not stated),-8.6%
CNC(=O)c1cccn2nccc12,9.5%[44.1 µM]
O=C(NCCc1ccccc1)N(C1CCOCC1)C1CCN(Cc2cccnc2)CC1,i
O=C1OC[C@@H]2CCN(Cc3ccccc3F)Cc3ccc(F)cc3N12,i
Cc1noc(C)c1-c1cc(-c2ccccc2)cn2cncc12,5.62µM*
Cc1c(C)n(Cc2ccccc2)c2ccc(C(=O)NC(C)c3ccccc3)cc12 (configuration not stated),-10.2%
CNC(=O)[C@@H]1C[C@H](Oc2ccccc2)CN1C(=O)c1ccc(OC)nc1,-15.9%
O=C(c1ccccc1C(F)(F)F)N1C[C@@H](CO)[C@H](c2ccccn2)C1,17.8%
COc1ccc(-c2nn3c(=O)cc(CN4CCN(S(=O)(=O)c5ccc(C)cc5)CC4)nc3s2)cc1,11.2µM*
CC(=O)N1CCc2cc(Br)cc(S(=O)(=O)N3CCN(c4cccc(C(F)(F)F)c4)CC3)c21,10µM*
CCOC(=O)c1ccc(N2CC3CCC(C2)N3CC(F)(F)F)nn1,14.1%
Cc1cnc(CC2CCN(C(=O)C3CC3)C2)n1C(C)C (configuration not stated),8.0%
COc1ccc(-c2onc(C)c2C)cc1S(=O)(=O)NCC1CCN(Cc2cc(C)ccc2C)CC1,11.2µM*
CN1C[C@@H](N)C[C@H]1C(=O)N1CCC2(CC1)Nc1ccccc1NC2=O,-6.1%
Cc1ccc(C)c(NC(=O)c2ccc3c(c2)CCN3S(=O)(=O)c2ccccc2)c1,-19.2%
COc1ccc(S(=O)(=O)N2C[C@@H]3C[C@H](C2)c2ccc(NC(=O)c4ccc(C#N)cc4)c(=O)n2C3)cc1,-16.7%
CC(C)c1nc2c(c(-c3ccc(O)cc3)n1)CN(C(=O)Nc1ccc(Cl)cc1)CC2,11.2µM*
COc1ccc(-c2nc(C)nc3c2CCN(CCC(C)C)CC3)cc1,-15.1%
Cc1nc(C)c(C(=O)N2CC(Oc3ccccc3-c3nc(C4CC4)no3)C2)s1,i
CCc1ccc(-c2nn(CC(=O)NCc3ccccc3)c3c2cnc2ccc(F)cc23)cc1,-1.0%
CC(C)N1CCC(CC(=O)N2CCCC(c3ccc(C(=O)O)cc3)C2)CC1 (configuration not stated),0.7%
SMILES,Pf Dd2 growth
Cc1oc(-c2cccc(Cl)c2)nc1CN1CCC(C(=O)NCCCN2CCN(c3ccc(F)cc3)CC2)CC1,5.62µM*
CSCCC(=O)N1CCC2(CCCN(Cc3cccnc3)C2=O)C1 (configuration not stated),14.1%
COc1ccc(Cl)cc1-c1ccc2c(c1)C(=O)N1CCN(C(=O)C3CCCCC3)C[C@@H]1C(=O)N2,i
COc1ccc(CNC(=O)c2ccc3c(Cl)c4c(nc3c2)CCCC4)c(OC)c1,-12.1%
COc1ccc(C(=O)NC(c2ccccc2Cl)c2cc(Cl)c3cccnc3c2O)cc1 (configuration not stated),3.55µM*
COCCC(=O)N1CCCN(S(C)(=O)=O)C(c2ccccc2)CC(=O)NCC1 (configuration not stated),-3.1%
Cc1ccc(C2Cn3nnc(C(=O)N4CCN(C(=O)c5cc(Cl)ccc5F)CC4)c3CO2)cc1 (configuration not stated),-27.6%
Cc1ccc(C(=O)Nc2ccc3c(N4CCOCC4)ncnc3c2)cc1,-10.7%
CCOC(=O)c1c(C)oc2nc(C)nc(NCC3CCN(Cc4ccc(Cl)cc4)CC3)c12,12.6µM*
COc1ccc(NC(=O)N2C[C@@H](F)C[C@H]2C(=O)N2CCCCC2)cc1,14.1%
O=C1CCN(Cc2ccncc2F)CCCC(c2nc(-c3cccnc3)no2)CCN1 (configuration not stated),i
O=C1CCN(C2CCC2)CCCC(c2nc(-c3cccnc3)no2)CCN1 (configuration not stated),-5.9%
COCCn1c(C)cnc1CCNC(=O)NCCc1ccccc1,-3.6%
COc1ccc(CN2CCc3nn(C)c(=O)n3CC2)cc1Cn1cccn1,12.6%
O=C(NCCn1ccn2nc(-c3ccc(F)cc3)cc2c1=O)c1ccc(F)c(Cl)c1,i
Cc1ccc(CNC(=O)CSc2nc3n[nH]c(C)c3c(=N)n2-c2cccc(C)c2)cc1,-13.1%
Cc1noc(C)c1CN1CC2(CCN(C(=O)c3cccc(F)c3)CC2)CC1=O,0.9%
CC(C)C[C@@H](NC(=O)[C@@]1(O)C[C@@H](O)[C@H](O)[C@@H](NC(=O)Nc2ccc(OC(F)(F)F)cc2)C1)C(N)=O,-12.4%
COc1cc(Nc2nc(SCC(=O)c3ccc(Cl)c(Cl)c3)nc3ccccc23)cc(OC)c1,-7.2%
COCCNc1ncc(-c2ccc(N3CCOCC3)cc2)c2c1OCC2,23.0%[44.1 µM]
O=C1NCCCCCCN(Cc2ccncc2)[C@@H]2CN(S(=O)(=O)c3cccnc3)CC[C@@H]12,-2.1%
CC(C)NC(=O)N(C1CC1)C1CCOC2(CCN(C(=O)NCc3ccccc3)CC2)C1 (configuration not stated),9.5%
Cn1cc(S(=O)(=O)c2ccccc2)c(=O)c2cc(F)c(N3CCOCC3)cc21,-7.2%
CCn1cc(S(=O)(=O)c2ccccc2)c(=O)c2cc(F)c(F)cc21,i
Cc1cc(CN2CCCCCCn3c(nnc3-c3ccc(F)cc3)CC2)n(C)n1,-5.8%
SMILES,Pf Dd2 growth
COc1cncc(Nc2ncc(-c3cccc(N(C)C)c3)c3c2OCC3)c1,7.08µM*
C#CCNC(=O)C1CCc2nnc(C3CCN([S+](=O)([O-])c4ccccc4)CC3)n21 (configuration not stated),10.2%
COc1ccc(C(=O)NC2CCN(c3cc(-c4ccc(Cl)cc4)[nH]n3)C2)cc1 (configuration not stated),8.91µM*
O=C1CCN(S(=O)(=O)c2ccccc2)CCCN(S(=O)(=O)c2ccccc2)CCN1,-22.1%
CCOC(=O)Cn1c(C2CC(=O)N(c3ccc(C)cc3)C2)nc2ccccc21 (configuration not stated),37.0%
Cc1ccc(NC(=O)N2CCCC(Cn3cnc4cccnc43)C2)cc1Cl (configuration not stated),i
CCc1cccc(NC(=O)c2cc3c(=O)n(Cc4ccccc4)ccc3nc2C)c1,-1.8%
CC(C)CCN1CCC2(CC1)CC(=O)Nc1ccccc1O2,-4.8%[44.1 µM]
CS(=O)(=O)N1CCC2(CC1)CC(CC(=O)O)CCO2 (configuration not stated),-23.3%
COc1ccc([C@H]2C[C@@H](O)[C@@H](O)[C@@H]2NCc2cn(C)c3ccccc23)cc1,8.91µM*
Cc1nnc(N2CCCC(C(=O)NCc3ccccc3)C2)c2nn(-c3ccccc3)c(C)c12 (configuration not stated),28.8%
Cc1c(C(=O)Nc2cccc(C(F)(F)F)c2)sc2nc3n(c(=O)c12)CCCC3,10µM*
